Laboratory results as given in PubChem BioAssay (NCATS).
Results filed as inconclusive are left out. Active and inactive are the calls of the source. Unless noted, calls come from the whole dose curve; as a rule, active = well fitted curve in either direction with a large enough effect (not every such curve was filed as active); inconclusive = small, poorly fitted or top-dose-only effect, or another doubt; inactive = flat fitted curve, though single readings scatter.

Legend:
[1] = biological target: Lysosomal acid glucosylceramidase (Homo sapiens) (UniProt P04062); experiment: Glucocerebrosidase-p2 (AID 348; in the data active = potency below about 10 µM; note: potency is the fitted concentration of half-maximal effect); settings: purified GBA, blue fluorogenic substrate, 40 min
Lysosomal acid glucosylceramidase (Homo sapiens), sequence (P04062 whole entry, looked up): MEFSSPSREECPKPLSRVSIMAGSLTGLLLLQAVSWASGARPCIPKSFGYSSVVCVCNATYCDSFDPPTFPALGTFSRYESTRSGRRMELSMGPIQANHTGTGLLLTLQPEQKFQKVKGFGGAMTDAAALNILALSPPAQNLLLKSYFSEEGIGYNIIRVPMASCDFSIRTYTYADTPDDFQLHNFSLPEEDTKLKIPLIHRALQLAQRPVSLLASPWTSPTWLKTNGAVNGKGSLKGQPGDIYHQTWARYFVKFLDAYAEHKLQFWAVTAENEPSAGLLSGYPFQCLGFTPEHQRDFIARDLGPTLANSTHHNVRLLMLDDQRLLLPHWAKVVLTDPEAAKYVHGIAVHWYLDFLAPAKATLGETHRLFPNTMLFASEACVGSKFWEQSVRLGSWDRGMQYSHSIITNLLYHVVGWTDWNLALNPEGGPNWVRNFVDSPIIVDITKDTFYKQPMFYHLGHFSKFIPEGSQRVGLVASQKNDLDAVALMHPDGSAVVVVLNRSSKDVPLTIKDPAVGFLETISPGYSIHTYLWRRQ
Outline: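 Compounds titrated from 0.6 nM upwards against 0.2 nM enzyme in pH 5.9 citric acid/KH2PO4, taurocholate, tween-20; blue fluorogenic substrate 80 uM, 40 min room temperature, stopped and read Ex 365/Em 440 for AC50.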

[2] = AP1 Signaling Pathway (AID 357); settings: ME-180 AP-1-bla reporter, EGF-induced, beta-lactamase ratio, 5 h; at 7.69 µM (top of the series) unless noted; note: % is set by controls: 0 for no effect and ±100 for the full control effect
Outline: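 ME-180 cells with beta-lactamase reporter under AP-1 response element, stimulated with EC50 EGF; compounds tested in titration series, 5 h at 37 °C. CCF4 substrate added 2.5 h at room temperature; 460/530 nm emission ratio gave %activity and AC50.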

[3] = biological target: Cytochrome P450 1A2 (Homo sapiens) (UniProt P05177); experiment: p450-cyp1a2 (AID 410; calls by dose curve; note: potency is the fitted concentration of half-maximal effect;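 for activity change, negative = inhibition: -100% = full effect of reference inhibitor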); settings: recombinant CYP1A2, luciferin-ME demethylation, luminescence; series mostly up to 11.4 µM
Cytochrome P450 1A2 (Homo sapiens), sequence (P05177 whole entry, looked up): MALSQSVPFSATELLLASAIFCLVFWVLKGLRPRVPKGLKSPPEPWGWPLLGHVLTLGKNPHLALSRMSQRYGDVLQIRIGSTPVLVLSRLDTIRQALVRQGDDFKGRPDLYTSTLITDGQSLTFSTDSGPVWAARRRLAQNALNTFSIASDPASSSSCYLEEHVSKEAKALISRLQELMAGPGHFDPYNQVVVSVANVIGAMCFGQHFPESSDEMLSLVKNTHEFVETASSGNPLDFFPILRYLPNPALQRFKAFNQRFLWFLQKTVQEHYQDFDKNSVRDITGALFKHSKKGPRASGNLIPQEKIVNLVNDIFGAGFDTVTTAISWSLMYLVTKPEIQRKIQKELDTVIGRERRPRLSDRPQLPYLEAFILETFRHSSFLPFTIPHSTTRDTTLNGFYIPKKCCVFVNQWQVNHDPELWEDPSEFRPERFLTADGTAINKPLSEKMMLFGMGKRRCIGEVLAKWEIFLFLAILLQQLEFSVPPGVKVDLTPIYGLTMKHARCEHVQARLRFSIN
Outline: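 Human CYP1A2 (20nM) demethylated Luciferin-ME at its Km (100uM) in 100mM KPO4. After 10 min compound preincubation, NADPH regeneration ran the reaction 60 min at room temperature. Luciferin was read by luminescence, normalized to 57 uM furafylline.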

[4] = NFAT Signaling Pathway (AID 444); settings: Jurkat NFAT-bla M1, carbachol, beta-lactamase ratio, 5 h; at 7.69 µM (top of the series) unless noted;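 note: carbachol stimulus at about its EC50 of 1 µM final; % is set by controls: 0 for no effect and ±100 for the full control effect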
Outline: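 Read-out: CCF4 FRET ratio (460 nm/530 nm) after 1 h RT dye loading, used for %activity and AC50 from titration series. Cells: Jurkat NFAT-β-lactamase/M1 line, treated with compound plus 1 uM carbachol for 5 h, 37 °C.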

[5] = Stat Signaling Pathway (AID 446); settings: ME-180 (cervical carcinoma) SIE beta-lactamase reporter, IL-6 stimulated, 5 h; at 7.69 µM (top of the series) unless noted;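 note: ME-180 cervical cancer cells given 40 pM IL-6 alongside compound; SIE-controlled beta-lactamase reporter measured as 460/530 nm FRET emission ratio; % is set by controls: 0 for no effect and ±100 for the full control effect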
Outline: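 IL-6/STAT signaling read in ME-180 cells via an SIE beta-lactamase reporter. Stimulus was 40 pM IL-6 (its AC50) for 5 hrs, so both activation and inhibition register.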

[6] = biological target: Glucocorticoid receptor (Homo sapiens) (UniProt P04150); experiment: GR-GFP Redistribution (AID 450;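 active = compounds whose dose series gives a full or clear partial fitted curve of increased nuclear translocation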; note: potency is the fitted concentration of half-maximal effect); settings: U2OS GR-GFP nuclear translocation, laser cytometry, 2 h
Glucocorticoid receptor (Homo sapiens), sequence (P04150 whole entry, looked up, the tested form may be a part): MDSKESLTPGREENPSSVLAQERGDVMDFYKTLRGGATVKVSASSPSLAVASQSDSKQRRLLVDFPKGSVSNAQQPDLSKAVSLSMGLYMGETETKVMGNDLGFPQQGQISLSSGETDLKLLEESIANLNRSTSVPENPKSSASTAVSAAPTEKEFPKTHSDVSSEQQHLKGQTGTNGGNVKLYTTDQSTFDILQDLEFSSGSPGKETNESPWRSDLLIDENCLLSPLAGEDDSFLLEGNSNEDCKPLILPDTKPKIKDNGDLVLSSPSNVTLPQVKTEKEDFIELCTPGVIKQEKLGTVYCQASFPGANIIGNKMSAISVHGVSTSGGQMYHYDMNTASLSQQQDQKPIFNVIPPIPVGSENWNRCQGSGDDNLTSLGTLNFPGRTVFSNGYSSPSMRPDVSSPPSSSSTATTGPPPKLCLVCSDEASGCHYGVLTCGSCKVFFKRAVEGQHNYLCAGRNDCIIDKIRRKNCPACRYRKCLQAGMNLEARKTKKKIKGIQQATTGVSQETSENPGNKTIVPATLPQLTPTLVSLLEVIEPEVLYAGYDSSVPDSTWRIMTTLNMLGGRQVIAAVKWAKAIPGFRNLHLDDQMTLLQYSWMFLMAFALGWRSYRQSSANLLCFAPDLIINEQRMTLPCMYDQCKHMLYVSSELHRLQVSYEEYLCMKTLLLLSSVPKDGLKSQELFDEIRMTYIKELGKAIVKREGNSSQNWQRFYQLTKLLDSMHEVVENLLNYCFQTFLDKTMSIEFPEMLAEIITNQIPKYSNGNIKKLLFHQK

[7] = biological target: Glucocorticoid receptor (Homo sapiens) (UniProt P04150); experiment: GR-EFC Redistribution (AID 451; calls by dose curve; note: potency is the fitted concentration of half-maximal effect); settings: CHO-K1 GR-EFC translocation, beta-gal luminescence, 2 h
Outline: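 Translocation of GR-ED fusion to nuclear EA restores b-gal, read by luminescence after 1 h room-temperature detection. Engineered CHO-K1 biosensor cells, 1,000/well, exposed 2 h at 37 C to titrations up to 46 uM final.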

[8] = biological target: Mitogen-activated protein kinase 10 (Mus musculus) (UniProt Q61831); experiment: JNK3 AlphaScreen Assay (AID 530); settings: JNK3 lysate, c-Jun phosphorylation; series mostly up to 11.4 µM;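 note: kinase came from lysate of stimulated human HepG2 cells; signal reports phosphorylation of biotinylated GST-cJun 1-79 at Ser73 with 10 µM ATP; % is set by controls: 0 for no effect and ±100 for the full control effect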
Outline: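 Room-temperature AlphaScreen kinase assay; pre-activated HepG2 lysate as JNK3 source, biotin-GST-cJun(1-79) substrate, 10 uM ATP, compound 15 min preincubation.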

[9] = biological target: 3',5'-cyclic-AMP phosphodiesterase 4B (Homo sapiens) (UniProt Q07343); experiment: qHTS Assay for Inhibitors of PDE-IV (AID 607; active = well fitted activation curve with a large enough effect in the main read-out, with a control signal flat, not every such curve was filed as active; note: % of control where 0% means no effect); settings: HEK293 ACTOne CNG channel cells, membrane potential fluorescence; series mostly up to 22.9 µM
3',5'-cyclic-AMP phosphodiesterase 4B (Homo sapiens), sequence (Q07343 whole entry, looked up): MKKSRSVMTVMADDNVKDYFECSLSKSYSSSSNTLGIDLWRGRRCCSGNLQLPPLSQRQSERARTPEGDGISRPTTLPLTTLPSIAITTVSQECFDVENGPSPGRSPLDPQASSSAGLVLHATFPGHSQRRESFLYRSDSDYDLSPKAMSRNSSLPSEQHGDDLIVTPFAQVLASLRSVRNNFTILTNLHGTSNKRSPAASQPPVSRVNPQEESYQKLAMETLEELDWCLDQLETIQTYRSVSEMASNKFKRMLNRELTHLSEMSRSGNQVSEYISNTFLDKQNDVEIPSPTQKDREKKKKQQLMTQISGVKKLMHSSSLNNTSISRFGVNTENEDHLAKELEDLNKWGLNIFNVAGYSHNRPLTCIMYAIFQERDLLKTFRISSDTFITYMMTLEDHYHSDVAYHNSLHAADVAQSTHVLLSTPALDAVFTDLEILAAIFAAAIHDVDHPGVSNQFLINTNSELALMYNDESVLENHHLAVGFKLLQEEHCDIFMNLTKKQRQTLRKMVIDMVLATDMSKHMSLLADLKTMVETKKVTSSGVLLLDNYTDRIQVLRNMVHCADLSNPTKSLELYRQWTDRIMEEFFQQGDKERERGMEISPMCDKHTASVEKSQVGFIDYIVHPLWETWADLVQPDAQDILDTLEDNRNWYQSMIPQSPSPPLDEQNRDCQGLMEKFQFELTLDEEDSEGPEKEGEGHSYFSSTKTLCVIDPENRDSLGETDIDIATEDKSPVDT
Outline: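 Live HEK293 cells with a modified cyclic nucleotide-gated (CNG) channel report intracellular cAMP via membrane-potential dye fluorescence (ex 535/em 590 nm). Endogenous PDE-IV was targeted. Compounds were tested at up to 22.9 uM final; RO 20-1724 100 uM served as control.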

NS(=O)(=O)c1ccc(NCc2nc3ccccc3[nH]2)cc1
inactive: Potency [1] > 11.4 µM | activity change, negative = inhibition [2] 2.25% | activity change, negative = inhibition [3] -18.8% [at 2.29 µM] | activity change, negative = inhibition [4] 8.2% | activity, negative = inhibition [5] 9.55% | Potency [6] > 46 µM | Potency [7] > 9.22 µM | Potency [8] | Potency [9]

Cn1cnc([N+](=O)[O-])c1[Se]c1nc(N)nc2c1ncn2[C@@H]1O[C@@H](CO)[C@H](O)[C@@H]1O
inactive: Potency [1] > 11.4 µM | activity change, negative = inhibition [2] 4.67% | activity change, negative = inhibition [3] -12.8% [at 2.29 µM] | activity change, negative = inhibition [4] 8.52% | activity, negative = inhibition [5] 10.6% | Potency [6] > 46 µM | Potency [7] > 9.22 µM | Potency [8] | Potency [9]

CCOC(=O)[C@]1(CC(=O)O)CCCC1=O
inactive: Potency [1] > 11.4 µM | activity change, negative = inhibition [2] -0.0726% | Potency [3] | activity change, negative = inhibition [4] -7.19% | activity, negative = inhibition [5] -19.1% | Potency [6] > 46 µM | Potency [7] > 9.22 µM | Potency [8] | Potency [9]

Nc1ccn([C@@H]2O[C@H](COC(=O)C34CC5CC(CC(C5)C3)C4)[C@@H](O)[C@@H]2O)c(=O)n1
inactive: Potency [1] > 11.4 µM | activity change, negative = inhibition [2] 9.17% | activity change, negative = inhibition [3] -18.7% [at 2.29 µM] | activity change, negative = inhibition [4] 16.8% | activity, negative = inhibition [5] -0.882% | Potency [6] > 46 µM | Potency [7] > 9.22 µM | Potency [8] | Potency [9]

COc1ccc(CSC2=C(C#N)C(=O)NC3(CCCCC3)S2)cc1
inactive: Potency [1] > 11.4 µM | activity change, negative = inhibition [2] 4.52% | activity change, negative = inhibition [3] -5.8% [at 2.29 µM] | activity change, negative = inhibition [4] 7.32% | activity, negative = inhibition [5] 1.46% | Potency [6] > 46 µM | Potency [7] > 9.22 µM | Potency [8] | Potency [9]

NS(=O)(=O)c1ccc(NCc2cnc3ccccc3n2)cc1
inactive: Potency [1] > 11.4 µM | activity change, negative = inhibition [2] 5.55% | activity change, negative = inhibition [3] -18.2% [at 2.29 µM] | activity change, negative = inhibition [4] 6.06% | activity, negative = inhibition [5] 3.16% | Potency [6] > 46 µM | Potency [7] > 9.22 µM | Potency [8] | Potency [9]

Nc1ccc(C(=O)C[C@H](N)C(=O)O)cc1O
inactive: Potency [1] > 11.4 µM | activity change, negative = inhibition [2] 8.27% | Potency [3] | activity change, negative = inhibition [4] -4.19% | activity, negative = inhibition [5] 6.37% | Potency [6] > 46 µM | Potency [7] > 9.22 µM | Potency [8] | Potency [9]

Cc1cc([N+](=O)[O-])c(C)c(Br)c1C
active: Potency [3] 1 µM
inactive: Potency [1] > 11.4 µM | activity change, negative = inhibition [2] 3.15% | activity change, negative = inhibition [4] -7.3% | activity, negative = inhibition [5] 6.97% | Potency [6] > 46 µM | Potency [7] > 9.22 µM | Potency [8] | Potency [9]

C=C(C)CNCCN
inactive: Potency [1] > 11.4 µM | activity change, negative = inhibition [2] 0.933% | activity change, negative = inhibition [3] 2.2% [at 2.29 µM] | activity change, negative = inhibition [4] 17.5% | activity, negative = inhibition [5] 8.28% | Potency [6] > 46 µM | Potency [7] > 9.22 µM | Potency [8] | Potency [9]

O=[N+]([O-])c1nccn1C[C@H](O)CN1CCCCC1
inactive: Potency [1] > 11.4 µM | activity change, negative = inhibition [2] 21.1% | Potency [3] | activity change, negative = inhibition [4] 0.912% | activity, negative = inhibition [5] 6.06% | Potency [6] > 46 µM | Potency [7] > 9.22 µM | Potency [8] | Potency [9]

Nc1nc(-c2ccccc2)c(-c2ccccc2)c(-c2nc(N)nc(-c3ccccc3)c2-c2ccccc2)n1
inactive: Potency [1] > 11.4 µM | activity change, negative = inhibition [2] -1.08% | Potency [3] | activity change, negative = inhibition [4] 16.1% | activity, negative = inhibition [5] 3.19% | Potency [6] > 46 µM | Potency [7] > 9.22 µM | Potency [8] | Potency [9]

NC(N)=NNC(=O)C(=O)O
inactive: Potency [1] > 11.4 µM | activity change, negative = inhibition [2] 2.05% | Potency [3] | activity change, negative = inhibition [4] 4.61% | activity, negative = inhibition [5] 2.14% | Potency [6] > 46 µM | Potency [7] > 9.22 µM | Potency [8] | Potency [9]

NC(=S)SCCC(=O)O
active: Potency [3] 1.58 µM
inactive: Potency [1] > 11.4 µM | activity change, negative = inhibition [2] 11.1% | activity change, negative = inhibition [4] 14.5% | activity, negative = inhibition [5] 14.5% | Potency [6] > 46 µM | Potency [7] > 9.22 µM | Potency [8] | Potency [9]

NCCNCC1CCNCC1
inactive: Potency [1] > 11.4 µM | activity change, negative = inhibition [2] 2.94% | activity change, negative = inhibition [3] -3.6% [at 2.29 µM] | activity change, negative = inhibition [4] 8.35% | activity, negative = inhibition [5] 3.5% | Potency [6] > 46 µM | Potency [7] > 9.22 µM | Potency [8] | Potency [9]

CCn1c(CCCc2nc3c([nH]2)c(=O)n(C)c(=O)n3C)nc2c1c(=O)n(C)c(=O)n2C
inactive: Potency [1] > 11.4 µM | activity change, negative = inhibition [2] -3.01% | activity change, negative = inhibition [3] -16.7% [at 2.29 µM] | activity change, negative = inhibition [4] 6.75% | activity, negative = inhibition [5] 1.77% | Potency [6] > 46 µM | Potency [7] > 9.22 µM | Potency [8] | Potency [9]
